# Laboratory results from PubChem BioAssay (NCATS).
# Where “and” joins values, the source holds several entries; their conditions need not be identical. Equal entries are not always repeated. A number with no mark means an inactive call. Records with an inconclusive call do not appear. Calls of active or inactive are those of the source. Calls follow the shape of the dose curve; as a rule, active = well fitted curve in the direction sought with a large enough effect; inconclusive = small, poorly fitted or top-dose-only effect, or another doubt; inactive = no such curve, though single readings can be large or run the other way.
# Columns and labels:
# [1] = target: T1, Hexokinase-4 (Homo sapiens) + Glucokinase regulatory protein (Homo sapiens) (UniProt P35557+Q14397); test: qHTS assay for inhibitors of recombinant human GCK-GKRP interaction: ADP-Glo assay (AID 743206); conditions: ADP-Glo luminescence, 60 min, 0% = vehicle-only wells with enzyme present; series mostly up to 76.9 µM;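 also: plate controls were DMSO plus enzyme for no effect and no enzyme for full effect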
# T1 sequence (P35557 whole entry, looked up): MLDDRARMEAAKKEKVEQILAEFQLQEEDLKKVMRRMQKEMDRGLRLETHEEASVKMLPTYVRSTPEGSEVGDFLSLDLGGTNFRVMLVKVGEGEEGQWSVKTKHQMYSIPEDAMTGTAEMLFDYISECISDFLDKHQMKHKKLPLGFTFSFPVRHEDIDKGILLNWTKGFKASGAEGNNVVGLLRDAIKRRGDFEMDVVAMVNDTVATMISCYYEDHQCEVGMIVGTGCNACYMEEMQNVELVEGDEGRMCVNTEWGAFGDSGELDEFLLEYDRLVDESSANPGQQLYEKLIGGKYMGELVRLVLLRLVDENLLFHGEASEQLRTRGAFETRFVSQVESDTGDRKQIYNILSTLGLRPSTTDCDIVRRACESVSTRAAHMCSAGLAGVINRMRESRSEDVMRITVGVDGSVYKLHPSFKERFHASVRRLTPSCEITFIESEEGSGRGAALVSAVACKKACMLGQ
# T1 sequence (Q14397 whole entry, looked up): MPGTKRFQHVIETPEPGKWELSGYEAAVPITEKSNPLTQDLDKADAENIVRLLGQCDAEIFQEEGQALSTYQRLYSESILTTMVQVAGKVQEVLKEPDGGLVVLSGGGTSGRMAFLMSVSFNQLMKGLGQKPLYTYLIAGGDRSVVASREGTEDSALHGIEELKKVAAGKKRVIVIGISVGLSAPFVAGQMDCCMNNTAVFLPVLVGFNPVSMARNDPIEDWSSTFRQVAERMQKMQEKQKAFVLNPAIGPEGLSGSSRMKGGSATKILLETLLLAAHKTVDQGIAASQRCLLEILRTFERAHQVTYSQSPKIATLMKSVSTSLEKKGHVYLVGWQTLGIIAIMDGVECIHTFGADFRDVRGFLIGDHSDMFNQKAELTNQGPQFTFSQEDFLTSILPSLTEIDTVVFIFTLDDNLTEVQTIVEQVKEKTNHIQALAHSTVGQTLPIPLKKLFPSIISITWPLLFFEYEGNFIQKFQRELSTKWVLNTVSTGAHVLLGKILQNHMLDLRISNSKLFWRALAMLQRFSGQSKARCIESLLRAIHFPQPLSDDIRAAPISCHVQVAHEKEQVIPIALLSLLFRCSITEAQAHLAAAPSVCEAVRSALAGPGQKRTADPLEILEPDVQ
# Summary of the method: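 Pin-transferred compounds meet a 15 nM GST-GCK/15 nM FLAG-GKRP/2 uM S6P mix (dispense concentrations). ATP is then added to 0.4 mM final with 5 mM glucose, and the reaction runs 60 min at room temperature. ADP is quantified luminescently.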
# [2] = target: T1, Hexokinase-4 (Homo sapiens) + Glucokinase regulatory protein (Homo sapiens); test: qHTS assay for inhibitors of recombinant human GCK-GKRP interaction: HTRF assay (AID 743207); conditions: recombinant GCK-GKRP HTRF binding, 60 min, with sorbitol-6-phosphate; series mostly up to 57.5 µM;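 also: 0% = DMSO with GCK present and -100% = DMSO wells lacking GCK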
# Summary of the method: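 After 60 min equilibration at room temperature with anti-FLAG XL665 and anti-GST antibodies, FRET ratio (665/615 nm, excitation 320 nm) was read. Proteins: GST-GCK and FLAG-GKRP, each 5 nM, plus 2 uM S6P, pH 7.1 buffer; GCK-free wells define minimum signal.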
# [3] = qHTS Assay for Identifying Gametocytocidal Compounds (AID 743244); also: potency is read from the fitted curve at half-maximal effect;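 as to max response: % is scaled to controls: 0 for no effect and ±100 for the full control effect; actives lower the fluorescent signal which means gametocytes are killed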; conditions: P. falciparum 3D7 stage III-V gametocytes, alamarBlue, 72 h; max response: stronger effect = lower value
# Summary of the method: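 3D7 gametocytes, stages III–V, 20,000/well; cpd 72 h, 37 °C/5% CO2; + alamarBlue 24 h; fluor. Ex 525/Em 598.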
smiles,measurement,setting,value
CC(C)N(CCC(=O)c1ccc2ccccc2c1)Cc1ccccc1,outcome,[1],inactive
same,outcome,[2],inactive
CC(C)(C)C(=O)OCOC(=O)C1N2C(=O)CC2S(=O)(=O)C1(C)C (stereo not given),max response,[3],0.683%
Nc1ncnc2n[nH]c(Nc3ccc(F)cc3)c12,outcome,[1],inactive
same,outcome,[2],inactive
same,max response,[3],6.51%
C1N2CN3CN1CN(C2)C3,max response,[3],2.07%
COc1ccccc1N1CCN(CCN2C(=O)CC3(CCCC3)CC2=O)CC1,outcome,[1],inactive
same,outcome,[2],inactive
same,max response,[3],21.4%
C[N+](C)(C)CCO,outcome,[1],inactive
same,outcome,[2],inactive
same,max response,[3],1.6% and 15%
CN=C(N)NC(=O)Nc1c(C)cccc1C,max response,[3],9.51%
CC(C)(C)c1nnc(NS(=O)(=O)c2ccccc2)s1,max response,[3],0.521%
CC(C)C[C@H](NC(=O)CNC(=O)[C@H](Cc1ccc(O)cc1)NC(=O)[C@H](CO)NC(=O)[C@H](Cc1c[nH]c2ccccc12)NC(=O)[C@H](Cc1cnc[nH]1)NC(=O)[C@@H]1CCC(=O)N1)C(=O)N[C@@H](CCCN=C(N)N)C(=O)N1CCC[C@H]1C(=O)NCC(N)=O (stereo in doubt),max response,[3],-1.4%
CCCCCCCCCCCCCCCC[N+](C)(C)Cc1ccccc1,Potency,[3],7.08 µM (active)
O=C1NC(=O)/C(=C/c2ccc3c(c2)OC(F)(F)O3)S1,outcome,[1],inactive
same,outcome,[2],inactive
same,max response,[3],-20.1%
CCCCCC(=O)O[C@]1(C(C)=O)CC[C@H]2[C@@H]3CCC4=CC(=O)CC[C@]4(C)[C@H]3CC[C@@]21C,max response,[3],7.11%
OC(CCCN1CCCCC1)(c1ccccc1)c1ccccc1,max response,[3],-13.7%
COc1c(C)c2c(c(O)c1C/C=C(\C)CCC(=O)OCCN1CCOCC1)C(=O)OC2,max response,[3],2.71%
Cc1nn(-c2ccccc2)c(C)c1/C=N/N1CCN(Cc2ccccc2)CC1,outcome,[1],inactive
same,outcome,[2],inactive
same,max response,[3],1.48%
N[C@@H](Cn1ccc(=O)c(O)c1)C(=O)O,outcome,[1],inactive
same,outcome,[2],inactive
same,max response,[3],9.87%
COC(=O)C1=CO[C@@H](O)[C@@H]2C(CO)=CC[C@H]12,outcome,[1],inactive
same,outcome,[2],inactive
same,max response,[3],18%
CCN(CC)CCNC(=O)c1ccc(NS(C)(=O)=O)cc1,outcome,[1],inactive
same,outcome,[2],inactive
same,max response,[3],-10.8%
O=C(NN1CCCC1)NS(=O)(=O)c1ccc(Cl)cc1,max response,[3],0.581%
CO/N=C(/C(=O)N[C@@H]1C(=O)N2C(C(=O)OCOC(=O)C(C)(C)C)=C(C)CS[C@H]12)c1csc(N)n1,max response,[3],-0.603%
NC(N)=NCCCCN=C(N)N,outcome,[1],inactive
same,outcome,[2],inactive
same,max response,[3],2.24% and 15.3%
Cn1cnc2c(NCc3ccccc3)nc(NCCO)nc21,outcome,[1],inactive
same,outcome,[2],inactive
same,max response,[3],11.6%
O=C1NC(c2cccc([N+](=O)[O-])c2)=CCN1c1ccccc1O,outcome,[1],inactive
same,outcome,[2],inactive
same,max response,[3],21.2%
Clc1ccc2c(c1)N=C(N1CCNCC1)c1ccccc1N2,outcome,[1],inactive
same,outcome,[2],inactive
CCOC(=O)c1ccc(NC(=O)CN2CCCCC2)cc1,max response,[3],11.1%
CSCC[C@H](NC(=O)[C@H](Cc1c[nH]c2ccccc12)NC(=O)CCNC(=O)OC(C)(C)C)C(=O)N[C@@H](CC(=O)O)C(=O)N[C@@H](Cc1ccccc1)C(N)=O,max response,[3],-18.5%
CN1CCCN=C1/C=C/c1cccs1,max response,[3],3.61%
COc1cccc2c1[C@@H]1CN(CCCCn3c(=O)[nH]c4c(sc5ncc(-c6ccccc6)nc54)c3=O)C[C@@H]1CO2,outcome,[1],inactive
same,outcome,[2],inactive
same,max response,[3],22.3%
CC(NN)c1ccccc1 (stereo not given),max response,[3],-6.49%
CC(=O)Nc1ccc(S(=O)(=O)Nc2cc(C)on2)cc1,max response,[3],3.06%
CC(=O)OCC(=O)[C@@]1(O)CCC2C3CCC4=CC(=O)CC[C@]4(C)C3[C@@H](O)C[C@@]21C (stereo not given in full),max response,[3],-8.54%
Brc1ccc([C@H]2CN3CCSC3=N2)cc1,outcome,[1],inactive
same,outcome,[2],inactive
same,max response,[3],13.2%
O=[N+]([O-])c1ccc(-c2nc(-c3ccc(F)cc3)c(-c3ccncc3)[nH]2)cc1,outcome,[1],inactive
same,outcome,[2],inactive
same,max response,[3],-10.7%
CC1CN(c2cc3c(cc2F)c(=O)c(C(=O)O)cn3-c2ccc(F)cc2F)CCN1 (stereo not given),max response,[3],-18.1%
CO[C@@H]1[C@@H](OC)[C@H](C)[C@@](O)(CC(=O)O)O[C@H]1[C@H](C)[C@H]1O[C@@]2(CC[C@@](C)([C@H]3CC[C@@](C)([C@@H]4O[C@@H]([C@H]5O[C@](C)(O)[C@H](C)C[C@@H]5C)C[C@@H]4OC4C[C@H](OC)[C@@H](OC)[C@H](C)O4)O3)O2)C[C@H](O)[C@H]1C (stereo not given in full),Potency,[3],0.0935 µM (active)
